Screen size: about 330,000 compounds; about 960 (0.29%) were called active.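 How the source made its calls: active means compounds whose signal lies at least 3.5 SD above the mean of all wells on their plate; inactive means the rest.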 Many of the other results were omitted from the sample, so actives are more common in it than they were.

This test can be described thus: small molecules increasing insulinoma cell replication – ATP luminescence, uHTS, primary screen (AID 2380).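 Further: 0% = DMSO-treated cells in low-serum medium and 100% = 10% serum control.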 The note with it: MIN6 cells proliferation, ATPlite luminescence, 48 h; at 10 µM; active compounds read high; 100% = growth in 10% serum; cells starved in 0.2% serum. In general terms: Cellular ATP, detected with luciferase, serves as a proxy for viable cell number.
Take `O=C(O)c1cc(S(=O)(=O)N(Cc2ccccc2)c2cccc(C(F)(F)F)c2)ccc1Cl`: the proliferation is -1% (inactive).

`CSc1nsc(NC(=O)Nc2ccccc2)n1`: the proliferation is -5.02% (inactive). The value for `COc1ccccc1C(=O)N1CCN=C1SCc1cccnc1` was 0.39% (inactive); that for `CN1CCN(c2ccc(CNS(=O)(=O)c3cccc(F)c3)cc2)CC1` was -0.97% (inactive); that for `CCOC(=O)C1=C(CC)OC(N)=C(C#N)C1c1ccc(F)cc1F` (configuration not stated) was 9.9% (active).

With `CC(=O)c1cccc(NC(=O)COc2ccc(S(=O)(=O)N3CCOCC3)cc2)c1`, the proliferation is 10.6% (active).

As for `S=C(Nc1cccc(Cl)c1)Nc1ccc2cn[nH]c2c1`, the proliferation was 0% (active). Next, `COC(=O)COc1ccc(S(=O)(=O)N2CCOCC2)cc1`: -2.03% (inactive). In the case of `O=C(c1ccc(F)cc1)c1cn(Cc2ccc(F)cc2)c2cc3c(cc2c1=O)OCCO3`, the proliferation was -0.71% (inactive). Next, `CCn1c(=O)c([N+](=O)[O-])c(NCc2ccc3c(c2)OCO3)c2ccccc21`: 8.6% (active); `CCCCn1c(N)c(N(CC)C(=O)/C=C/c2ccco2)c(=O)[nH]c1=O`: -1.59% (inactive); `O=C(CN1CCN(c2ccc(Cl)cc2)CC1)c1ccccc1`: -0.29% (inactive). For the compound `NS(=O)(=O)c1ccc(-c2ccc(/C=C3\SC(=O)NC3=O)o2)cc1`, the proliferation was 2.43% (inactive). The value for `CCOC(=O)c1sc(NC(=O)CCN2CCOCC2)c(C(=O)OCC)c1C` was -6.14% (inactive); that for `CCOc1ccc(C(=O)Nc2ccc(CN3CCOCC3)cc2)cc1Cl` was -1.37% (inactive); that for `Cc1cc(NC(=O)CSc2nc3ccccc3n2CC(C)C)no1` was 7.98% (active). As for `CC(=O)CC(CC(=O)NC1CCCCC1)c1ccccc1` (configuration not stated), the proliferation is 0.52% (inactive). With `Nc1[nH]c(=S)nc2nc(-c3ccccc3)c(-c3ccccc3)nc12`, the proliferation is -5.91% (inactive). The value for `Cc1nn(C(C)C(=O)N2CCOCC2)c(=O)c2nn(-c3ccccc3)c(C)c12` (configuration not stated) was -0.46% (inactive); that for `COc1ccc(N(CC(=O)Nc2cc(OC)ccc2OC)S(=O)(=O)c2c(C)noc2C)cc1` was -0.48% (inactive). Next, `CC/C(=N/Nc1ccccc1)c1cnnc(SC)n1`: 8.26% (active); `CCN1C(=O)[C@@H]2[C@@H](c3ccc(-c4ccccc4)cc3)N3CCCC[C@@]3(C(=O)OC)[C@@H]2C1=O`: -7.4% (inactive); `Cc1cccc2c1-c1sc(C(=O)NCCCN3CCc4ccccc4C3)cc1CO2`: -7.36% (inactive). The value for `CN(Cc1ccc(F)cc1Cl)S(=O)(=O)c1cccs1` was 5.5% (active); that for `Cc1ccc(NC(=O)COC(=O)CNC(=O)c2ccc(Cl)cc2Cl)cc1S(=O)(=O)N1CCOCC1` was -0.42% (inactive). With `CC(=O)CC[C@@H](C)O[C@@H]1OC(C)[C@H](O)CC1O` (some centres not stated), the proliferation was -5.25% (inactive). The value for `CC(C)Cc1oc(C(=O)O)cc1CN` was -3.33% (inactive). Next, `COC(=O)Nc1sc2nc(C)cc(C)c2c1-n1cccc1`: 8.22% (active).

As to `C/C(Cl)=C\Cn1c(Nc2cccc(C)c2)nc2c1c(=O)n(C)c(=O)n2C`, the proliferation is -1.44% (inactive).

As to `CC(C)CNC(=O)C1CCCN(S(=O)(=O)c2ccc(-n3cnnn3)cc2)C1` (configuration not stated), the proliferation was 1.81% (inactive). The value for `CCCCC(=O)NCc1ccc(F)cc1` was 0% (inactive); that for `CC1=NN(C(=O)CCCc2ccccc2)C(O)(C(F)(F)F)C1` (configuration not stated) was -1.71% (inactive).

Turning to `CC1CN(C(=O)CCC(=O)NCc2cccnc2)c2ccccc2O1` (configuration not stated), the proliferation is -2.56% (inactive). As for `CC1(C)C2CC=C(/C=N/NC(=O)C3CC3)C1C2` (configuration not stated), the proliferation was 7.56% (active). With `CC[C@@H]1Cc2cc(O)ccc2C2=C1c1ccc(O)cc1C[C@H]2CC`, the proliferation was -8.09% (inactive). `CN1C(=O)[C@H]2[C@@H](C3CC3)N3C(=O)CN(Cc4ccccc4)C(=O)[C@@]3(C)[C@H]2C1=O`: the proliferation was 3.27% (inactive).

Consider `C=CCn1nc(-c2ccccc2)c2c(C)onc2c1=O`, for which the proliferation is 2.27% (inactive). As for `Cc1ccc(O)c(NC(=O)c2cc(-c3ccco3)on2)c1`, the proliferation was -1.09% (inactive). The value for `CC(C)(C)N(CC#CCC(O)(c1ccccc1)C1CCCC1)CCO` (configuration not stated) was 2.2% (inactive); that for `O=c1[nH][nH]c(C(F)(F)F)c1C=NCc1ccccc1Cl` was -0.46% (inactive).

As for `Cc1ccc(S(=O)(=O)N2CCN(C(=O)c3ccccc3-c3nc4ccccc4s3)CC2)c(C)c1`, the proliferation was -1.73% (inactive). The value for `CCCCn1c(N)c(N(CCOC)C(=O)c2cccc(S(=O)(=O)N3CCCCC3)c2)c(=O)[nH]c1=O` was 1.76% (inactive); that for `COc1ccc(CCn2c(=N)c(C(=O)NCc3ccco3)cc3c(=O)n4cccc(C)c4nc32)cc1` was 10.3% (active). The value for `CC(NC(=O)c1ccco1)c1ccc2c(c1)OCO2` (configuration not stated) was -0.03% (inactive); that for `COc1cc2cc(CN(CCN3CCCC3)C(=O)Nc3ccccc3Cl)c(=O)[nH]c2cc1OC` was -1.42% (inactive); that for `COc1ccc(S(=O)(=O)N2CCC(C(=O)NCc3ccco3)CC2)cc1C` was -0.27% (inactive).

Turning to `COc1ccc(OCC(=O)OCCN(C)C)cc1`, the proliferation is 0.06% (inactive). Next, `CCCOc1ccc(NC(=O)CC2C(=O)N(C)C(=S)N2Cc2ccc3c(c2)OCO3)cc1` (configuration not stated): 0% (inactive).

As for `CCOC(=O)C(C)n1nc(-c2ccccc2)c2ccccc2c1=O` (configuration not stated), the proliferation is 4.32% (inactive).

For `O=C(c1ccc2c(c1)C(=O)N(c1ccc(Cl)cc1)C2=O)N1CCN(c2ccccn2)CC1`, the proliferation is 2.75% (inactive). In the case of `CN(C(=O)CSc1nnc(-c2n[nH]c3ccccc23)o1)c1ccccc1`, the proliferation was 0.29% (inactive). Take `CCOC(=O)c1csc(CCNC(=O)c2oc3c(Cl)cc(C)cc3c2C)n1`: the proliferation was -3.1% (inactive). For the compound `CN(C)c1nc(N)nc(Cn2nnc(-c3ccc(C(F)(F)F)cc3)n2)n1`, the proliferation was 1.04% (inactive). The value for `Cc1ccc(NC(=O)c2ccc(S(=O)(=O)NCC3CCCO3)cc2)cc1C` (configuration not stated) was -3.24% (inactive); that for `CC1(C)C2CC=C(/C=N/NC(=O)c3ccc(Cl)cc3)C1C2` (configuration not stated) was -2.07% (inactive).

For `COc1ccc2cc(-c3[nH]ncc3CNCCn3nc(C)cc3C)ccc2c1`, the proliferation is -1.3% (inactive). Take `Cc1scc(C(=O)NNC(=S)NCc2ccccc2)c1C`: the proliferation was 0% (inactive). In the case of `CC(C)(C)C1CCC(OC(=O)CCC(=O)Nc2ccccc2)CC1` (configuration not stated), the proliferation is 0% (inactive). For `O=C(C1CCN(C2CCN(Cc3cccc4c3OCO4)CC2)CC1)N1CCOCC1`, the proliferation is 1.29% (inactive). Next, `OC1CN=C2Sc3ccccc3N2C1` (configuration not stated): 5.2% (active). Next, `Cc1nn(CC(=O)Nc2ccc(N(C)C)cc2)c(C)c1[N+](=O)[O-]`: 3.2% (inactive); `CSc1cccc(NC(=O)CN2C(=O)COc3ccc(S(=O)(=O)N4CCOCC4)cc32)c1`: -3.64% (inactive). The value for `COc1ccc(NC(=O)CNc2cc(S(=O)(=O)N3CCOCC3)ccc2N2CCOCC2)c(OC)c1` was -0.63% (inactive). With `O=C(c1ccco1)N1CCN(C(=O)c2ccc(COc3ccc(F)cc3)o2)CC1`, the proliferation was 6.29% (inactive). The value for `CCCNC(=O)CCn1nc(-c2ccccc2)c2ccccc2c1=O` was 9.9% (active); that for `Cc1ccc(C(=O)NC(=S)Nc2ccc(N3CCOCC3)cc2)cc1` was -3.24% (inactive); that for `CCOc1ccc(NC(=O)Nc2cc(C)ccc2OC)cc1` was -2.89% (inactive). In the case of `OCc1ccc(-c2ccccc2)c(-c2ccccc2)c1`, the proliferation was -3.43% (inactive). Next, `CCn1c(=O)cc(SCC(=O)NCc2ccc3c(c2)OCO3)c2ccccc21`: 0.19% (inactive).

In the case of `O=C(O)CC(SCC(=O)Nc1ccc(Br)cc1)C(=O)O` (configuration not stated), the proliferation was -0.34% (inactive). As to `Cn1cc(CN2CCC(C(O)CCc3ccccc3)CC2)c(-c2ccccc2F)n1` (configuration not stated), the proliferation was 11.8% (active). With `O=[N+]([O-])c1ccc2c(c1)C(N1CCOCC1)/C(=C/C1(O)CCCCC1)O2` (configuration not stated), the proliferation was -1.4% (inactive). Next, `COc1cccc(CNC(=O)CCC2CCCN(C(=O)c3ccc(F)c(Cl)c3)C2)c1` (configuration not stated): -1.84% (inactive). The value for `CCOC(=O)N1CCN(C(=O)c2ccc3c(=O)n(CCc4ccc(OC)c(OC)c4)c(=O)[nH]c3c2)CC1` was 2.68% (inactive); that for `Fc1ccc(CNCc2ccc(Br)cc2)cc1` was 5.1% (active). The value for `CCCCOC(=O)Nc1sc2nc(C)cc(C)c2c1-n1cccc1` was 0.21% (inactive); that for `Cc1cc(Cl)ccc1NNC(=O)c1snnc1C` was -4.18% (inactive). On to `CCCC(NCC(=O)Nc1ccccc1C(=O)NC1CC1)c1ccccc1` (configuration not stated), for which the proliferation is -0.98% (inactive). `O=C(NCCCN1CCCCC1)C1CCCN(c2ncnc3c2nc2n3CCCCC2)C1` (configuration not stated): the proliferation is -1.13% (inactive). Regarding `Cc1ccc(C(=O)Nc2ccc(NC(=O)c3cccs3)cc2)c(C)c1`, the proliferation is 0% (active). Regarding `CCCn1c(C)cc(/C=C(\C#N)C(=O)OCC(=O)Nc2cc(OC)c(OC)c(OC)c2)c1C`, the proliferation is -0.86% (inactive).

For the compound `CN(Cc1ccc2nsnc2c1)Cc1nc(Cc2cccc(F)c2)no1`, the proliferation was -1.6% (inactive). Next, `CCc1ccc(S(=O)(=O)NCC(O)COc2ccc(OC)cc2)cc1` (configuration not stated): 1.69% (inactive). Next, `Cc1ccc(S(=O)(=O)NCCC(=O)OCC(=O)N(C)c2ccccc2)cc1`: 1.89% (inactive). As for `COc1ccc(C)cc1Nc1nc(C)nc2c1oc1ccccc12`, the proliferation is -4.77% (inactive). Regarding `O=[N+]([O-])c1ccc2c(c1)C(O)n1nc(-c3ccccc3)nc1S2` (configuration not stated), the proliferation is -0.32% (inactive). Next, `COCCNc1nc(-c2ccccc2)nc2c1oc1ccccc12`: 6.28% (active). Turning to `CCCOC1CCCN(Cc2cn(C)nc2-c2ccccc2F)C1` (configuration not stated), the proliferation is 1.33% (inactive).

In the case of `CC(=O)c1cnc(-c2ccccc2)s1`, the proliferation is 8.82% (active). The value for `CCC(C)NC(=O)/C=C/c1ccc(S(=O)(=O)NCc2ccco2)cc1` (configuration not stated) was -2.61% (inactive). `O=C(CN1CCN(c2ccc(Cl)cc2)CC1)NCc1cccs1`: the proliferation is 0.22% (inactive). As to `CN=C1SC(C(=O)O)CC(=O)N1C` (configuration not stated), the proliferation is -0.72% (inactive).

The record behind these values is PubChem BioAssay AID2380 (Sanford-Burnham Center for Chemical Genomics, 2010).
